In PubChem BioAssay (NCATS):
Records with an inconclusive call do not appear. Activity calls are given as the source filed them. Unless noted, the call rests on the fitted dose curve; in most records, active means well fitted curve in the direction sought with a large enough effect; inconclusive means small, poorly fitted or top-dose-only effect, or another doubt; inactive means no such curve, though single readings can be large; an effect the other way counts as inactive or inconclusive.

Legend:
[1] = qHTS assay for small molecule disruptors of the mitochondrial membrane potential - 1 hr assay (AID 651754; calls by dose curve; further: on the % scale 0 is the no-effect control and ±100 the full control effect; nearly all actives have a fitted effect of over 35% in size)
Method in brief: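 HepG2 cells, attached overnight at 37C, were exposed to compound or DMSO vehicle for 1 hr at 37C, 5% CO2, then stained with Mito-MPS dye for 30 min. Red aggregate versus green monomer fluorescence reports membrane potential.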

[2] = qHTS assay for small molecule disruptors of the mitochondrial membrane potential - 5 hr assay (AID 651755; calls by dose curve; further: on the % scale 0 is the no-effect control and ±100 the full control effect; nearly all actives have a fitted effect of over 40% in size)
Method in brief: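 HepG2, 2,000 cells/well, overnight attach; cpd or DMSO 5 hr, 37C/5% CO2; Mito-MPS 30 min 37C; fluor 490/535 + 540/590 nm.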

[3] = target: Tumor necrosis factor (Homo sapiens) (UniProt P01375); test: qHTS assay to identify small molecules that stimulate Tumor Necrosis Factor-alpha (TNF-alpha) secretion (AID 651757; active means well fitted curve in the direction sought with a large enough effect in the signal ratio; the % refers to the signal ratio; further: 0% is about no effect)
Sequence of Tumor necrosis factor (Homo sapiens) (P01375 whole entry, looked up): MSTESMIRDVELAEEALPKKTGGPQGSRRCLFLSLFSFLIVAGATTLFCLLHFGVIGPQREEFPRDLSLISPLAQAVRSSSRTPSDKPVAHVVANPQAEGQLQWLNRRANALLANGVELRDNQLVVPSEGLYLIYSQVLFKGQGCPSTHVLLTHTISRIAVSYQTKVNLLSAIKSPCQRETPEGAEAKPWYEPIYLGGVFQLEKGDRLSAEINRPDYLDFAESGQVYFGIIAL
Method in brief: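 THP-1 cells were exposed to compounds for 17 hrs at 37 C, after which secreted TNF-alpha was measured by homogeneous HTRF (TR-FRET) using cryptate- and XL665-labeled anti-TNF-alpha antibodies, read after 3 hr at room temperature.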

[4] = qHTS assay for environmental chemicals that activate the Aryl hydrocarbon Receptor (AhR) signaling pathway (AID 651777); settings: 1A2-DRE human hepatoma cells, luciferase, 24 h; activation: active compounds read high; further: % of control where 0% means no effect; nearly all actives have a fitted effect of over 15% in size
Method in brief: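 Following a 24 hr incubation with test chemicals at 37 C and 5% CO2, 1A2-DRE human hepatoma cells received One-Glo reagent; after 30 min at room temperature, luciferase output reflected CYP1A2 induction via AhR.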

[5] = target: Peroxisome proliferator-activated receptor alpha (Homo sapiens) (UniProt Q07869); test: qHTS assay for small molecule agonists of the peroxisome proliferator-activated receptor alpha (PPARalpha) signaling pathway (AID 651778); settings: PathHunter PPARalpha complementation, chemiluminescence, 6 h; active compounds read high; further: % of control where 0% means no effect
Sequence of Peroxisome proliferator-activated receptor alpha (Homo sapiens) (Q07869 whole entry, looked up): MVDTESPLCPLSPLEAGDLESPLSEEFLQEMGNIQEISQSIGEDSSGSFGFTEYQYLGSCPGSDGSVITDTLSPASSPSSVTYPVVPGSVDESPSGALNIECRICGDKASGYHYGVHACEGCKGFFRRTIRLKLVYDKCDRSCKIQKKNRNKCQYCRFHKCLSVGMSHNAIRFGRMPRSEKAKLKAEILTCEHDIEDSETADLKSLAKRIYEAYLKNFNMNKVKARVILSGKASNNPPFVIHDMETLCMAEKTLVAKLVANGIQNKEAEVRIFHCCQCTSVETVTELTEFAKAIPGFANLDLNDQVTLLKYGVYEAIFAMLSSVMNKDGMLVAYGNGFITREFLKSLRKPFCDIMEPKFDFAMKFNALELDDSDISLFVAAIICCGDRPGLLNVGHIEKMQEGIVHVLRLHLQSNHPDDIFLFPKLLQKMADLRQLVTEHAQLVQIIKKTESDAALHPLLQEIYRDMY
Method in brief: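 Chemiluminescence from complemented enzyme reported PPARalpha activation in cells after 6 hr of compound treatment at 37 C. The detection reagent was incubated for 60 min at room temperature, and compounds were scored as agonists.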

[6] = target: Nuclear receptor ROR-gamma (Homo sapiens) (UniProt P51449); test: qHTS assay for small molecule antagonists of the retinoid-related orphan receptor gamma (ROR-gamma) signaling pathway (AID 651802); further: series mostly up to about 92 µM; on the % scale 0 is the no-effect control and ±100 the full control effect; nearly all actives have a fitted effect of over 60% in size
Sequence of Nuclear receptor ROR-gamma (Homo sapiens) (P51449 whole entry, looked up): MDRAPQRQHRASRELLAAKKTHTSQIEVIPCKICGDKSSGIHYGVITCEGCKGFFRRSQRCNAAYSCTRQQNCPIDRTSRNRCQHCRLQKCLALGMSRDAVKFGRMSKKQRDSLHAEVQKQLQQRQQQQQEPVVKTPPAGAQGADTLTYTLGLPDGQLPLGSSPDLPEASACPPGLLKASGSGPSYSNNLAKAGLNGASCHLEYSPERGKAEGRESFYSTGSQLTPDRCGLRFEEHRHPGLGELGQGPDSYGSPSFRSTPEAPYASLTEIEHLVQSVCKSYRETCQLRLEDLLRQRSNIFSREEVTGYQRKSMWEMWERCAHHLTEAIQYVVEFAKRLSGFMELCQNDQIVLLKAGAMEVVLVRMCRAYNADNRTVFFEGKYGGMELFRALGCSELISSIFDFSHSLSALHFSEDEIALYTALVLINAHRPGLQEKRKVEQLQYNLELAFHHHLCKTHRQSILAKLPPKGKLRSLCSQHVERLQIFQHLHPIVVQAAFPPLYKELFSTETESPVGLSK
Method in brief: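 CHO cells carrying TET-inducible ROR-gamma and an ROR response element–luciferase reporter were exposed to compound, then induced with doxycycline. After 16hr at 37C, luminescence was read; lower signal indicates antagonism.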

[7] = qHTS assay for small molecule agonists of the antioxidant response element (ARE) signaling pathway measured by Nrf2-dependant transcriptional activity (AID 720636; active means well fitted curve in the direction sought with a large enough effect in the repeat runs; an effect the other way counts as inactive or inconclusive; further: % of control where 0% means no effect)
Method in brief: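 ONE-Glo luminescence, read 30 min after reagent addition at room temperature, reflected ARE reporter activity in HepG2 cells that had been incubated with compound for 16 hr at 37 C in 1% dialyzed FBS.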

[8] = qHTS assay for small molecule antagonists of the retinoid-related orphan receptor gamma (ROR-gamma) signaling pathway - cell viability counter screen (AID 720652; active means well fitted curve in the direction sought with a large enough effect in the repeat runs; an effect the other way counts as inactive or inconclusive;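 further: series mostly up to about 92 µM; compound exposure lasted 16 hr before ATP read; on the % scale 0 is the no-effect control and ±100 the full control effect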)
Method in brief: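 Counter screen in CHO cells carrying TET-inducible ROR-gamma and an ROR response element-luciferase reporter; cells plated 5 hr, compound pinned, doxycycline added, then 16 hr at 37 C. Viability read as intracellular ATP by CellTiter-Glo luminescence.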

[9] = qHTS assay for small molecule agonists of the antioxidant response element (ARE) signaling pathway measured by Nrf2-dependant transcriptional activity - cell viability counter screen (AID 720653; active means well fitted curve in the direction sought with a large enough effect in the repeat runs; an effect the other way counts as inactive or inconclusive; further: on the % scale 0 is the no-effect control and ±100 the full control effect); settings: ARE-bla HepG2 viability, CellTiter-Glo ATP luminescence, 16 h; active compounds read low
Method in brief: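 Cytotoxicity counter screen: intracellular ATP quantified by CellTiter-Glo luminescence in the same ARE-bla HepG2 plates, after 16 h compound exposure and a 2 h beta-lactamase substrate step.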

[10] = qHTS assay for cell viability of HEK293 cells (AID 743288); settings: ATP luminescence (CellTiter-Glo), 18 h; max response: active compounds read low; further: on the % scale 0 is the no-effect control and ±100 the full control effect; nearly all actives have a fitted effect of over 50% in size
Method in brief: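 Luminescent ATP quantitation served as the viability read-out. Cells (parental HEK293, 2,000/well) received compounds after at least 5 h at 37 C and were exposed for 18 h before a 30 min room-temperature reagent step.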

[11] = target: Nuclear receptor subfamily 1 group I member 3 (Homo sapiens) (UniProt Q14994); test: Primary qHTS for antagonist of constitutive androstane receptor (CAR) against the NCATS DSHEA and TCM libraries (AID 1794836);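 further: HepG2 cells stably expressing hCAR with CYP2B6 luciferase reporter stimulated by CITCO; series mostly up to about 40 µM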
Sequence of Nuclear receptor subfamily 1 group I member 3 (Homo sapiens) (Q14994 whole entry, looked up): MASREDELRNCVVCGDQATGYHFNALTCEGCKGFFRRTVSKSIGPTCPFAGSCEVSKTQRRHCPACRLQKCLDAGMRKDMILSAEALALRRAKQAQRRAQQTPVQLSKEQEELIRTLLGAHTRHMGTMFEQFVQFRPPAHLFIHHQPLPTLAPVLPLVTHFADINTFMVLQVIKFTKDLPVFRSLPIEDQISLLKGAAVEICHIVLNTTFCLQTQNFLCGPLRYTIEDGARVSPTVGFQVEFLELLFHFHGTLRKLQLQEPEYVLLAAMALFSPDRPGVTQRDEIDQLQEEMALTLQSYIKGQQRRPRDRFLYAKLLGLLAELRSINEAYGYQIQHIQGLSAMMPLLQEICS
Method in brief: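 Antagonist mode: CAR reporter luminescence (ONE-Glo) in HepG2-CYP2B6-hCAR cells stimulated with 48 uM CITCO (final) over 24 h at 37 C, compounds titrated; viability read first by CellTiter-Fluor fluorescence.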

[12] = Viability counterscreen for antagonist of constitutive androstane receptor (CAR) against the NCATS DSHEA and TCM libraries (AID 1794837);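 further: compound exposure lasted 24 h before viability reading; 0% is about no effect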
Method in brief: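 Counterscreen performed in a 1536-well qHTS format using HepG2-CYP2B6-hCAR cells; samples titrated in the presence of 48 uM CITCO, with viability measured fluorometrically (405/540 nm) after 24 h.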

[13] = HepG2 viability counterscreen (readout 2: ATP content) against the NCATS DSHEA and TCM libraries (AID 1794840); further: 0% is about no effect
Method in brief: (§1)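 After HepG2 cells attach for ~4 h, substances are added and incubated ~24 h at 37C, 5% CO2. GF-AFC fluorescence then CellTiter-Glo luminescence give protease and ATP readouts.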

[14] = HepG2 viability counterscreen (readout 1: protease activity) against the NCATS DSHEA and TCM libraries (AID 1794841);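 further: cells exposed to compounds for about 24 h before the protease read; 0% is about no effect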
Method in brief: as §1

[15] = target: Cytochrome P450 2D6 (Homo sapiens) (UniProt P10635); test: qHTS for inhibitors of CYP2D6 against the NCATS DSHEA and TCM libraries (AID 1919972); further: on the % scale 0 is the no-effect control and ±100 the full control effect
Sequence of Cytochrome P450 2D6 (Homo sapiens) (P10635 whole entry, looked up): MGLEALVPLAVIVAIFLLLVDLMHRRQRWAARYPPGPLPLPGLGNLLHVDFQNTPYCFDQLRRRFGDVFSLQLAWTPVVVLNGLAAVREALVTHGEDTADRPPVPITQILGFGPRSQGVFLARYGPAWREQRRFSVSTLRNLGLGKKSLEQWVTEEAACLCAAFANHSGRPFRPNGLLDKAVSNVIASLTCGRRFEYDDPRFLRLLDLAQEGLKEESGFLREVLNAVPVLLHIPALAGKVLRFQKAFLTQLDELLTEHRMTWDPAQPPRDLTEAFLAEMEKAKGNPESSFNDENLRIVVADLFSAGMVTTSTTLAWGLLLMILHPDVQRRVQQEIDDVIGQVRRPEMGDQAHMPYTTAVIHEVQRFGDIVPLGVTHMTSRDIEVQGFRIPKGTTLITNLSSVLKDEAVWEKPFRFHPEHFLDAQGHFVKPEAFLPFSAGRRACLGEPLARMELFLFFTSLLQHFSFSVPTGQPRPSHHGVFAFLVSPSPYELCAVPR
Method in brief: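 Steps: enzyme plus luciferin substrate dispensed; test substances pinned; 15 min RT; 1x NADPH regenerating solution added, 30–45 min RT protected from light; detection reagent, 30 min RT; luminescence measured. Minus-enzyme wells as background.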

[16] = target: Cytochrome P450 2C19 (Homo sapiens) (UniProt P33261); test: qHTS for inhibitors of CYP2C19 against the NCATS DSHEA and TCM libraries (AID 1919974);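 further: luminescence from luciferin released by CYP2C19 oxidation of a pro-luciferin substrate; potency means the concentration at half of the fitted maximal effect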
Sequence of Cytochrome P450 2C19 (Homo sapiens) (P33261 whole entry, looked up): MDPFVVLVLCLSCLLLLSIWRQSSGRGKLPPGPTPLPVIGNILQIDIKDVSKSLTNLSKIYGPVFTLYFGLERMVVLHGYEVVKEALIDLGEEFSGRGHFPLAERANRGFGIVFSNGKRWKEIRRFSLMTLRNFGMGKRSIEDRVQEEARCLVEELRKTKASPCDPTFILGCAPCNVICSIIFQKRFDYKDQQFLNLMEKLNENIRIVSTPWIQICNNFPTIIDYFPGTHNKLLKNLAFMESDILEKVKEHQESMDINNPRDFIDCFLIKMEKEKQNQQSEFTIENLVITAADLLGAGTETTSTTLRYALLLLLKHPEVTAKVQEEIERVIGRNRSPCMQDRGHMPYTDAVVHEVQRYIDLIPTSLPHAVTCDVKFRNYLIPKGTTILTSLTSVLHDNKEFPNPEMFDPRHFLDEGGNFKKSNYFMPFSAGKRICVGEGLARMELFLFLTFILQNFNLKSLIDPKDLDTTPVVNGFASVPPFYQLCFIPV
Method in brief: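 Luminescent P450-Glo readout. Enzyme plus pro-luciferin substrate in manufacturer buffer (typically 100 mM KPO4); 15 min RT preincubation; 1x NADPH regenerating system, 30-45 min RT in the dark; detection reagent 30 min.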

[17] = KB-3-1 P-gp reporter qHTS against the NCATS DSHEA and TCM libraries (AID 1919975); further: 0% is about no effect
Method in brief: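 Cell viability qHTS: 500 KB-3-1 cells/well, substances in titration, ~72 h, 37C; luminescent CellTiter-Glo read.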

[18] = KB-8-5-11 P-gp reporter qHTS against the NCATS DSHEA and TCM libraries (AID 1919977); further: 0% is about no effect
Method in brief: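 Viability of drug-resistant KB-8-5-11 cells is measured by CellTiter-Glo luminescence following roughly 72 h treatment at 37C. Substances were titrated, with bortezomib as intraplate control.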

[19] = qHTS Counterscreen for compound interference against the NCATS DSHEA and TCM libraries (AID 1919978); settings: firefly luciferase detection reagent interference, luminescence;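 further: compounds preincubated with 1 µM D-luciferin or buffer before detection reagent; % of control where 0% means no effect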
Method in brief: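 Interference check: test samples were incubated with D-luciferin (final 1 uM) or buffer only for 15 min, room temperature, in a qHTS titration up to 39.8 uM, then developed with detection reagent and read by luminescence.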

[20] = Dual reporter qHTS for agonist of Pregnane X Receptor (hPXR) against the NCATS DSHEA and TCM libraries: Fluorescence readout (AID 1920058); further: 0% is about no effect
Method in brief: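 hPXR-Luc HepG2 cells (2000/well) in phenol red-free medium with charcoal-stripped FBS attached for 5 h, then were exposed to compounds for about 24 h at 37 °C. Viability was read by CellTiter-Fluor fluorescence (Ex/Em 405/540 nm) after 1 h.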

[21] = target: Nuclear receptor subfamily 1 group I member 2 (Homo sapiens) (UniProt O75469); test: Dual reporter qHTS for agonist of Pregnane X Receptor (hPXR) against the NCATS DSHEA and TCM libraries: Luminescence readout (AID 1920059); further: 0% is about no effect
Sequence of Nuclear receptor subfamily 1 group I member 2 (Homo sapiens) (O75469 whole entry, looked up): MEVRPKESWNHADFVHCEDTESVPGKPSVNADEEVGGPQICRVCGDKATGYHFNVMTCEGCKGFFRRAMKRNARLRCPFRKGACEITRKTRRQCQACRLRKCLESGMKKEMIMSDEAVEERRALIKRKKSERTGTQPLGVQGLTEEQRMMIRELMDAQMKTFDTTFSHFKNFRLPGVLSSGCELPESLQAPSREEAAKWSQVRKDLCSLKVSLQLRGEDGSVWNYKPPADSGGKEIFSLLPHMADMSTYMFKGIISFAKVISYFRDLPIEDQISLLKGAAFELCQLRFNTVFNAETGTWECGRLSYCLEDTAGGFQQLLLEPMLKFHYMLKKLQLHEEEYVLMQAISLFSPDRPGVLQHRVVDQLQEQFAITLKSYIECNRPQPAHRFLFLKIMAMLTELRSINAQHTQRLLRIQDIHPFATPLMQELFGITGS
Method in brief: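 Luminescent PXR reporter read (ONE-Glo) after a CellTiter-Fluor viability read, following 24 h, 37C treatment of HepG2 cells stably carrying hPXR-Luc.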

[22] = target: Nuclear receptor subfamily 1 group I member 2 (Homo sapiens) (UniProt O75469); test: Dual reporter qHTS for antagonist of Pregnane X Receptor (hPXR) against the NCATS DSHEA and TCM libraries: Luminescence Readout (AID 1920060); further: 0% is about no effect
Method in brief: (§2)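 Rifampicin-stimulated (2 uM final) hPXR-luciferase HepG2 cells were treated for 24 h with DSNP/TCM substances. Viability came from CellTiter-Fluor fluorescence, reporter activity from ONE-Glo luminescence.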

[23] = Dual reporter qHTS for antagonist of Pregnane X Receptor (hPXR) against the NCATS DSHEA and TCM libraries: Fluorescence Readout (AID 1920061); further: 0% is about no effect
Method in brief: as §2

[24] = target: Nuclear receptor subfamily 1 group I member 2 (Rattus norvegicus) (UniProt Q9R1A7); test: qHTS assay for small molecule activators of the rat pregnane X receptor (rPXR) signaling pathway (AID 651751; call rule not given here; further: 0% is about no effect); settings: rPXR reporter cells, luciferase (One-Glo), 24 h
Sequence of Nuclear receptor subfamily 1 group I member 2 (Rattus norvegicus) (Q9R1A7 whole entry, looked up): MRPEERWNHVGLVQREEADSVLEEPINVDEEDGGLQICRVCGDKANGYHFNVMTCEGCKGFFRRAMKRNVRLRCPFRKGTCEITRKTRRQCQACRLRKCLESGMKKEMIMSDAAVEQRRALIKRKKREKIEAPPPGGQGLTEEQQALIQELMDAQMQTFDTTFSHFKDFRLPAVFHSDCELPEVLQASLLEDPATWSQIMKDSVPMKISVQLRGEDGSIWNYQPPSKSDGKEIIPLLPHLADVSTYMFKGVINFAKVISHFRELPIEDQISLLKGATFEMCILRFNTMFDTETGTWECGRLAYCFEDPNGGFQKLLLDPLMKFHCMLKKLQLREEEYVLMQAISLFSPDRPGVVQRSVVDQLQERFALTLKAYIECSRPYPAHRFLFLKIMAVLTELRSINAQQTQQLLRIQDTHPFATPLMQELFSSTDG

COC1=CC(=O)OC(CCc2ccccc2)C1 (centres undefined)
inactive: Potency [1] | Potency [2] | outcome [3] | activation [4] 1.87% | max response [5] -9.22% | Potency [6] | outcome [7] | Potency [8] | max response [9] -8.18% | max response [10] -7.7% | Potency [11] | outcome [12] | outcome [13] | outcome [14] | Potency [15] | outcome [17] | Potency [18] | max response [19] 2.83% | outcome [20] | Potency [21] | outcome [22] | outcome [23] | max response [24] 3.74%
active: Potency [16] 14.1 µM
